Inconclusive results are not listed. Where a call stands in place of a potency, no number is given. The source made the active and inactive calls. Unless noted, the call rests on the fitted dose curve; in most records, active means well fitted curve in the direction sought with a large enough effect; inconclusive means small, poorly fitted or top-dose-only effect, or another doubt; inactive means no such curve, though single readings can be large; an effect the other way counts as inactive or inconclusive.
Assays:
[1] = molecular target: Ubiquitin carboxyl-terminal hydrolase 1 (Homo sapiens) (UniProt O94782); assay: Inhibitors of USP1/UAF1: Pilot qHTS (AID 504865); further: nearly all actives have a fitted effect of over 35% in size; further: potency means the concentration at half of the fitted maximal effect
In short: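 USP1/UAF1 complex (1nM) preincubated with compound 15 min at room temperature, then Ub-Rho substrate (150nM final) added. Fluorescence read kinetically at 480/540 nm, 6 reads every 60 seconds. Buffer: 50mM HEPES pH 7.8, 0.5mM EDTA, 0.1 mg/ml BSA, 1mM TCEP, 0.01% Tween-20.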

[2] = qHTS for Inhibitors of the Functional Ribonucleoprotein Complex (vRNP) of Lassa (LASV) Arenavirus: LASV Primary Screen - GLuc reporter signal (AID 1347082; calls by dose curve; tested in HEK293 reporter line; further: series mostly up to about 57 µM; nearly all actives have a fitted effect of over 60% in size)
[3] = qHTS for Inhibitors of the Functional Ribonucleoprotein Complex (vRNP) of Lassa (LASV) Arenavirus: Viability assay - alamar blue signal for LASV Primary Screen (AID 1347083; calls by dose curve; tested in HEK293 reporter line; further: series mostly up to about 57 µM; nearly all actives have a fitted effect of over 80% in size)
[4] = qHTS for Inhibitors of the Functional Ribonucleoprotein Complex (vRNP) of Lymphocytic Choriomeningitis Arenaviruses (LCMV): Viability assay - alamar blue signal for LCMV Primary Screen (AID 1347085; calls by dose curve; tested in HEK293 reporter line; further: series mostly up to about 57 µM; nearly all actives have a fitted effect of over 80% in size)
[5] = molecular target: Nucleoprotein (Lymphocytic choriomeningitis virus (strain Armstrong)) (UniProt P09992); assay: qHTS for Inhibitors of the Functional Ribonucleoprotein Complex (vRNP) of Lymphocytic Choriomeningitis Arenaviruses (LCMV): LCMV Primary Screen - GLuc reporter signal (AID 1347086; calls by dose curve; further: series mostly up to about 57 µM; nearly all actives have a fitted effect of over 70% in size)
[6] = molecular target: Alpha-galactosidase (Coffea arabica) (UniProt Q42656); assay: Counterscreen for Glucocerebrosidase Inhibitors: qHTS Assay for Coffee Bean alpha-Galactosidase at pH 4.5 (AID 957); further: series mostly up to about 77 µM
In short: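 Coffee bean enzyme (2 nM) with 80 uM 4-methylumbelliferyl alpha-D-galactopyranoside in 50 mM citric acid, 0.005% Tween-20, pH 4.5, 20 min at room temperature; compounds 0.7 nM–77 uM. Stopped at pH 10, fluorescence 365/440 nm; AC50 from Hill fits.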

[7] = molecular target: Alpha-galactosidase (Coffea arabica) (UniProt Q42656); assay: Counterscreen for Glucocerebrosidase Inhibitors: qHTS Assay for Coffee Bean alpha-Galactosidase at pH 5.9 (AID 998)
In short: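 Green coffee bean enzyme (2 nM) with 4-methylumbelliferyl alpha-D-galactopyranoside (80 uM) in 50 mM citric acid, 0.005% Tween-20, pH 5.9, 20 min at room temperature; compounds 0.7 nM–77 uM. Stopped at pH 10, fluorescence Ex365/Em440; Hill-fit AC50.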

[8] = Inducers of the Endoplasmic Reticulum Stress Response (ERSR) in human glioma: Validation (AID 504836)
In short: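 Stably transfected U87-MG glioma cells carrying a GRP78-based luciferase sensor; 16 h compound incubation. Luminescence end-point read 10 min after Bright-Glo addition at room temperature.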

[9] = molecular target: Cytochrome P450 3A4 (Homo sapiens) (UniProt P08684); assay: qHTS Assay for Activators of Cytochrome P450 3A4 (AID 885); further: nearly all actives have a fitted effect of over 65% in size
In short: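 Human CYP3A4 (20 nM) with Luciferin-PPXE at 25 uM (its KM) in 200 mM KPO4; 10 min compound preincubation, then NADPH regeneration and 60 min reaction at RT. Luciferin read by luminescence; normalized to 57 uM ketoconazole full inhibition.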

[10] = Confirmation and Secondary Assay for Modulators of Hemoglobin Beta Chain Splicing at IVS2 654 locus (AID 910);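 further: HeLa cells stably carrying EGFP split by mutant beta-globin IVS2-654 intron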
In short: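 HeLa cells stably expressing EGFP interrupted by β-globin IVS2-654 intron, seeded overnight in Opti-MEM/2% FCS, then treated 2 days at 37 °C. Restored splicing read as total peak GFP intensity per well by laser scanning cytometry (488 nm excitation, 500–520 nm emission); 500 nM antisense PNA as control.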

[11] = Confirmation and Secondary Assay for Modulators of Hemoglobin Beta Chain Splicing at IVS2 705 locus (AID 930);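 further: HeLa cells stably expressing the EGFP-705 splicing reporter; GFP fluorescence per well restored by corrected splicing of the IVS2-705 intron in EGFP; series mostly up to about 46 µM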
In short: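 Per-well GFP, captured at 1 x 8 µm resolution with 488 nm excitation, served as the read-out for HeLa EGFP-705 cells incubated 2 days with test compound versus DMSO.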

Sequence of Nucleoprotein (Lymphocytic choriomeningitis virus (strain Armstrong)) (P09992 whole entry, looked up): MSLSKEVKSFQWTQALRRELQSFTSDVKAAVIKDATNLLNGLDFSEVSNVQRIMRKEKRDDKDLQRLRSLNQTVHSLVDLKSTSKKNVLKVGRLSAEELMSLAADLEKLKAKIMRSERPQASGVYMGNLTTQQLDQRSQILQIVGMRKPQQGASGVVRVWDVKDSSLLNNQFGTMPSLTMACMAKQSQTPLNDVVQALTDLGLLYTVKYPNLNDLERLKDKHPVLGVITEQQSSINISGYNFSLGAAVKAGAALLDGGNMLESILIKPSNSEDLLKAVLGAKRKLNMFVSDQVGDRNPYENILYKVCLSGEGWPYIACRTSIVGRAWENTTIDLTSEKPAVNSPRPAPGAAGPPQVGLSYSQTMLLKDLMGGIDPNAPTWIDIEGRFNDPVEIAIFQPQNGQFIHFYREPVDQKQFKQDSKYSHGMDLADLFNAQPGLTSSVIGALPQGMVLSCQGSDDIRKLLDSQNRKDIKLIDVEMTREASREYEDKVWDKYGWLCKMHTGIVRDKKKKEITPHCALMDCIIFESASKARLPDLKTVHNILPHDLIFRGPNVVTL
Sequence of Ubiquitin carboxyl-terminal hydrolase 1 (Homo sapiens) (O94782 whole entry, looked up): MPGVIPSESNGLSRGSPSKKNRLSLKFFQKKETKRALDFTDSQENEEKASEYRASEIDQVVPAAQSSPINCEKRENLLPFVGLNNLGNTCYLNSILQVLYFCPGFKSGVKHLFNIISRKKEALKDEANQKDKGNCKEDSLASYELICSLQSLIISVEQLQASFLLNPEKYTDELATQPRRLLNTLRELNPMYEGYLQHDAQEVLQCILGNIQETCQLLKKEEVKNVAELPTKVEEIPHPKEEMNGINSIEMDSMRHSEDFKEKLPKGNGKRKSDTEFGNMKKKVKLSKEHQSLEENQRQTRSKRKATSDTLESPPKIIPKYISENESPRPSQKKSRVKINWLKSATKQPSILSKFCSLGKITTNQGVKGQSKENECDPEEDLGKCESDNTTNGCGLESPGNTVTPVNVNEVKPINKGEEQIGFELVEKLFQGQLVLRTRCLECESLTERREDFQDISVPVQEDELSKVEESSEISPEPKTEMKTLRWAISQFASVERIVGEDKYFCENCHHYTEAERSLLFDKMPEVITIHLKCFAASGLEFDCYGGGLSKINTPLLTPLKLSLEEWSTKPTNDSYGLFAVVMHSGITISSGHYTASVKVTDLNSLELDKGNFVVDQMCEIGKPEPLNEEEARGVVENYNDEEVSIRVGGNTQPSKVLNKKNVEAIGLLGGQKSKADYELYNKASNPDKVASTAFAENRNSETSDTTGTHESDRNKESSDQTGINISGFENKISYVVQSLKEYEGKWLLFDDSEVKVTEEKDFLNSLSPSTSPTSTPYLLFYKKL
Sequence of Alpha-galactosidase (Coffea arabica) (Q42656 whole entry, looked up): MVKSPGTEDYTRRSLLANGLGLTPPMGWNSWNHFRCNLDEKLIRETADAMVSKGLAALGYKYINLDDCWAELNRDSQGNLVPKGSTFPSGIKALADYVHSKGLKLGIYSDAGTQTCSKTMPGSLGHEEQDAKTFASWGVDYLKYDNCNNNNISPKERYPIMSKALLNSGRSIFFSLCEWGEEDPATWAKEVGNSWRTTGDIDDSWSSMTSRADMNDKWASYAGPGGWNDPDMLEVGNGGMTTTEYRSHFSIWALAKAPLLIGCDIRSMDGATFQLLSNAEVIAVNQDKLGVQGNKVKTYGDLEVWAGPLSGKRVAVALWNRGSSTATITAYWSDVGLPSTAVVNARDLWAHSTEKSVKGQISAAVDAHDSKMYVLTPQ
Sequence of Cytochrome P450 3A4 (Homo sapiens) (P08684 whole entry, looked up): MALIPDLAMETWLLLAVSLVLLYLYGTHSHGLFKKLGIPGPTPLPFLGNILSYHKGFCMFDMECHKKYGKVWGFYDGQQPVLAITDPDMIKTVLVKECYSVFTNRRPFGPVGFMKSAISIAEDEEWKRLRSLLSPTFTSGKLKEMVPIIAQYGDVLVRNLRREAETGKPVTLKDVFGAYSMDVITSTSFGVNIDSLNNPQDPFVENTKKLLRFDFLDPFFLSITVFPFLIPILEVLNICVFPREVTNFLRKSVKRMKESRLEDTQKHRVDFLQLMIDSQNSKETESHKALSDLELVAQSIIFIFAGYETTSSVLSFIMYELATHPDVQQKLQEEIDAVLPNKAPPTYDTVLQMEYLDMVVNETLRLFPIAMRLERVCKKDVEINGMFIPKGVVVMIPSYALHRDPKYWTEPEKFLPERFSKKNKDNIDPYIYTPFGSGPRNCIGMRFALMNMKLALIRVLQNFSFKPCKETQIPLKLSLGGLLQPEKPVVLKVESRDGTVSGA

Structure (SMILES) | Potency [1] | Potency [2] | Potency [3] | Potency [4] | Potency [5] | outcome [6] | outcome [7] | outcome [8] | Potency [9] | Potency [10] | outcome [11]
c1ccc2c(c1)CN1CCCC1=N2 | inactive | inactive | inactive | inactive | inactive | – | – | – | – | – | –
c1ccc(CN2CCC3(CCCc4ccccc43)CC2)cc1 | – | inactive | inactive | inactive | inactive | inactive | inactive | inactive | – | – | –
CN1CC(CO)=C[C@H]2c3cccc4[nH]cc(c34)C[C@H]21 | 50.1 µM (active) | inactive | inactive | inactive | inactive | – | – | – | inactive | inactive | inactive

Reference: PubChem BioAssay (NCATS)
